This passage reports Potency and activity, negative = inhibition results from PubChem BioAssay AID504332 (National Center for Advancing Translational Sciences (NCATS), 2011).

SMILES strings stand for the structures. In all, about 350,000 compounds went through this assay and about 31,000 (8.9%) were called active. Where a call stands in place of a potency, no number is given. About 15% were inconclusive and are not listed. For the sample, actives were picked, then their nearest neighbours and some compounds at random. Unmarked numbers belong to inactive results. The call rests on the fitted dose curve; in most records, active means well fitted inhibition curve with a large enough effect; inconclusive means small, poorly fitted or top-dose-only effect; inactive means no such curve, though single readings can be large or run the other way.
Potency means the concentration at half of the fitted maximal effect.

For the experiment, the target named is Histone-lysine N-methyltransferase EHMT2 (Homo sapiens) (UniProt Q96KQ7). The experiment is described as follows: qHTS Assay for Inhibitors of Histone Lysine Methyltransferase G9a. Further: nearly all actives have a fitted effect of over 75% in size. To be noted: G9a H3K9 monomethylation, AlphaScreen, 2 h; series mostly up to 59 µM. An outline of the steps: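 Step 1: enzyme (final 20 nM) with compound, 15 min RT. Step 2: substrate peptide 500 nM and SAM 20 uM, 2 h RT. Step 3: anti-H3K9me1 antibody and AlphaScreen beads, 10 min, then plate read.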
Histone-lysine N-methyltransferase EHMT2 (Homo sapiens), sequence (Q96KQ7 913-1193 limits assumed): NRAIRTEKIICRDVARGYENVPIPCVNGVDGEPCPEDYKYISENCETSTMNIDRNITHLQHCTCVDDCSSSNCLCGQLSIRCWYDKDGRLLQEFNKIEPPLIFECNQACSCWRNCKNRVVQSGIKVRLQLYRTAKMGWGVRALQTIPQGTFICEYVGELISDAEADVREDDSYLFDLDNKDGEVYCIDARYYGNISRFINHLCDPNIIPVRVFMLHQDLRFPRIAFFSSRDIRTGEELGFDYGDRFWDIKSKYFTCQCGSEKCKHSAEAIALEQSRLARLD
As to `C[C@H](NC(=O)[C@@H]1Cc2ccccc2CN1C(=O)OC(C)(C)C)C(=O)NC1CCCC1`, the Potency result is “inactive”.

Take `COc1ccc(S(=O)(=O)NCC(c2ccc(N(C)C)cc2)N2CCc3ccccc32)cc1OC` (configuration not stated): the Potency was 14.1 µM (active).

Take `Cc1ccc(Nc2cc(C)nc3c(C)ccc([N+](=O)[O-])c23)cc1`: the Potency was 11.2 µM (active). For the compound `COc1cccc(C2c3[nH]c4ccccc4c3CCN2Cc2cccc(C)n2)c1` (configuration not stated), the Potency is 44.7 µM (active). For the compound `Cc1nn(CC(=O)NCCc2ccccc2)c(=O)c2c1sc1ccccc12`, the Potency entry is “inactive”.

Turning to `CC(C)C(=O)Nc1oc(-c2ccccc2)cc1C#N`, the Potency result is “inactive”. On the same count and under the same terms, with `COc1ccccc1N1CCN(C2C(=O)c3ccccc3N2C(C)=O)CC1` (configuration not stated) the entry was “inactive”; with `CCN(CC)c1ccc(NC(=O)Cn2nc3c(cc2=O)CCCC3)c(C)c1`, 11.2 µM (active); with `CC(C)OC(=O)C(C#N)c1nc2ccccc2nc1N1CCN(Cc2ccccc2)CC1` (configuration not stated), “inactive”. Same read-out and setting: with `COc1ccc(C(=O)C2CCCN(Cc3ccc4nonc4c3)C2)c(C)c1` (configuration not stated) the entry was “inactive”. Take `CCN(C(=O)Cn1c(=O)nc(-c2ccccc2)c2cc(Cl)ccc21)c1cccc(C)c1`: the Potency entry is “inactive”. For `O=C(O[C@@H]1[C@H](Cc2ccccc2)NS(=O)(=O)[C@H]2C[C@@H]3C=C[C@]12O3)c1ccccc1Br`, the activity, negative = inhibition is 6.72% [at 0.501 µM]. With `Fc1ccc(CSc2nc(NCc3ccccc3)c3ccccc3n2)cc1`, the Potency entry is “inactive”. Same read-out and setting: the figure for `CCCCN(C)CCNC(=O)CSCc1ccc(C)cc1` is 3.55 µM (active); for `Cc1ccc(-c2cn3cc(C)ccc3n2)cc1` it is “inactive”; for `CC(=O)c1c(C)[nH]c(C(=O)OCC(=O)Nc2cc(S(=O)(=O)N3CCCCC3)ccc2C)c1C` it is “inactive”.

`CC(=O)Nc1ccc2nc(SCCOc3cc(C)cc(C)c3)sc2c1`: the Potency result is “inactive”. Take `O=C(NCC(c1ccc(Cl)cc1)N1CCOCC1)c1ccccc1F` (configuration not stated): the Potency result is “inactive”.

On to `Cc1nc2ccccc2c(-c2ccccc2)c1C(=O)c1ccccc1`, for which the Potency entry is “inactive”. Same read-out and setting: the entry for `COc1ccc(NC(=O)CSc2nc(SC)ns2)c(OC)c1` is “inactive”.

Turning to `COc1cc(OC)cc(-c2c(-c3cccs3)c3cc(-c4ccc(OC)cc4F)ccc3n2C)c1`, the activity, negative = inhibition was 2.09% [at 0.501 µM]. Regarding `CN(CC(=O)NNC(=O)CNC(=O)c1ccccc1Cl)S(=O)(=O)c1ccc(Cl)cc1`, the activity, negative = inhibition was 4.73% [at 0.501 µM]. With `O=C(NCc1ccccc1Cl)C1=Cc2cc(Br)ccc2OC1`, the Potency entry is “inactive”.

Consider `O=C(COC(=O)c1ccccc1SCC(=O)N1CCCC1)Nc1ccccc1OC(F)F`, for which the activity, negative = inhibition is 13.9% [at 0.501 µM]. Turning to `Cc1cc2c(cc1C)N(C(=O)CN1C(=O)c3ccccc3C1=O)C(C)(C)c1ssc(=S)c1-2`, the Potency was 28.2 µM (active).

As to `COc1ccc(C(=O)OCC(=O)N2CC(=O)Nc3ccccc32)cc1Br`, the Potency entry is “inactive”.

As for `CCOC(=O)C1=C(CN2CCCCCC2)NC(=O)NC1c1cccc([N+](=O)[O-])c1` (configuration not stated), the Potency result is “inactive”.
